Screening results from PubChem.
In the library only some 2.9% were active in any assay of this set; here they are far more common.
Pol beta inh: inhibitors of human DNA polymerase beta. P06746. Pol beta primer extension/strand displacement, fluorescence kinetic. 340,000 compounds, 1.3% hits. Potency, µM (titrated, usually from 114 µM), actives largely listed as inhibitors
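Pol beta (10 nM) was preincubated with compound for 15 min at room temperature. The reaction was then started with 50 nM substrate and read immediately and after a further 10 min at room temperature.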
Pol iota inh: DNA polymerase iota (human) inhibition | 390,000 compounds, 1% hits | Pol iota fluorescent replication assay, 10 min | Potency, µM (highest dose often 115 µM), hits mostly inhibitors | AID 588590
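Fluorescent replication assay read twice, at 0 min and 10 min after adding 50 nM (final) substrate. Enzyme (10 nM) and compounds were first incubated 15 min at room temperature; enzyme-free buffer wells were negative controls.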
Pol eta inh: DNA polymerase eta (human) inhibition | Potency, µM (top dose mostly 114 µM), actives largely listed as inhibitors | Q9Y253 | 390,000 compounds, 1.2% hits | recombinant Pol eta, fluorescent DNA replication assay
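Pol eta (10 nM) was preincubated with compounds for 15 min at room temperature, after which fluorescent replication substrate (50 nM final) was added to start the reaction. Fluorescence was read kinetically at 0 and 10 min.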
PI5P4Ka inh: blocks human PI5P4K alpha kinase activity. P48426. max response, %. PI5P4Kalpha enzyme, ADP-Glo luminescence, 60 min; active compounds read low. AID 652105. 330,000 compounds, 1.2% hits; active means max response of -50% or lower; inconclusive means between -30% and -50%; inactive means -30% or higher; further: value at the top dose of about 77 µM
Target sequence (P48426 whole entry, looked up): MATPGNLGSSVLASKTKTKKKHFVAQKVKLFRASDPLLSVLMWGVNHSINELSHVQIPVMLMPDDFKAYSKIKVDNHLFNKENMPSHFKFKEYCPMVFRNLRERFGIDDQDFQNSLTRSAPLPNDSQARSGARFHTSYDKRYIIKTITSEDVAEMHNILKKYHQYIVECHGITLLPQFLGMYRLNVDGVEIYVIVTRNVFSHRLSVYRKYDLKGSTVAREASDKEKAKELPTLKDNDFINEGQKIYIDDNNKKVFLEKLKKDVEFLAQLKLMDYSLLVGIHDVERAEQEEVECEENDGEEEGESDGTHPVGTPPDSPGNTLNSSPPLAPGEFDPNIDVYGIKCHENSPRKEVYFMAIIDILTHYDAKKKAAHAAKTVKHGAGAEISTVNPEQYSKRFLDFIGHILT
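Quantitative HTS of the MLSMR library against PI5P4Kalpha with substrate. ATP added last at 5 microM final; room temperature, 60 minutes. Remaining ATP depleted, ADP converted and read as luminescence.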
ALOX12 inh: ALOX12 (human) lipoxygenase inhibition. P18054. purified 12hLO, xylenol orange hydroperoxide absorbance. Potency, µM (highest dose often 108 µM), hits mostly inhibitors. 580,000 compounds, 1.1% hits. AID 1671190
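Hydroperoxide product was detected by ferrous iron/xylenol orange as the 573 to 405 nm absorbance ratio. Arachidonic acid at 40 uM (final) was turned over for 30 min at room temperature by 150 nM human 12hLO, pH 7.0 Hepes buffer, after 15 min compound preincubation.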
POLK inh: inhibitors of human DNA polymerase kappa; purified Pol kappa, fluorescent DNA synthesis assay, 10 min; 400,000 compounds, 0.53% hits; Potency, µM (titrated, usually from 107 µM), most hits filed as inhibitors; AID 588579; Q9UBT6
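Inhibition of 10 nM Pol kappa is measured by a fluorescent read-out at 0 and 10 min following addition of 50 nM substrate (final), with a 15-min room-temperature compound preincubation.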
Large screens that a line does not name were inactive. Unless noted, the call rests on the fitted dose curve; in most records, active means well fitted inhibition curve with a large enough effect; inconclusive means small, poorly fitted or top-dose-only effect, or another doubt; inactive means no such curve, though single readings can be large or run the other way.

CC(=O)C1=C(c2ccc(Br)cc2)C(=O)c2ccccc2C1=O	Pol iota inh 3.5µM, POLK inh inconclusive
Cc1cnc(C)c(C)n1	none (no result: Pol beta inh, Pol iota inh, Pol eta inh, PI5P4Ka inh, POLK inh)
CC(=O)NCCCNC(=O)c1cc2ccccc2[nH]1	none (no result: Pol beta inh, Pol iota inh, Pol eta inh, PI5P4Ka inh, POLK inh)
COC(=O)C1CN(Cc2cn(Cc3ccc(C)cc3)nn2)CCS(=O)(=O)N1Cc1ccc(C)cc1 (centres undefined)	ALOX12 inh 15.8µM (no result: Pol beta inh, Pol iota inh, Pol eta inh, PI5P4Ka inh, POLK inh)
Cc1nn(-c2ccc(C(=O)OCC(=O)NC(=O)NC3CCCCC3)cc2)c(C)c1Cl	none (no result: Pol beta inh, Pol iota inh, Pol eta inh, PI5P4Ka inh, POLK inh)
COc1ccc(NC(=O)CSc2nc(O)cc(=O)n2-c2ccccc2OC)cc1	Pol iota inh inconclusive, ALOX12 inh inconclusive (no result: PI5P4Ka inh)
CCc1ccc(NC(=O)c2cnn3ccccc23)cc1	PI5P4Ka inh inconclusive
N#Cc1ccc(/C=N/NC(=S)Nc2ccc(S(=O)(=O)N3CCOCC3)cc2)cc1	ALOX12 inh inconclusive
CCCC1Cc2nc(Cl)c(C#N)cc2CO1 (centres undefined)	Pol beta inh 44.7µM, Pol iota inh inconclusive, Pol eta inh inconclusive, PI5P4Ka inh inconclusive, ALOX12 inh inconclusive
COc1cc(/C=C/C(=O)O)cc(S(=O)(=O)NNC(=O)c2ccc3c(c2)OCO3)c1OC	none (no result: Pol beta inh)
Cc1cc(C)cc(OCC(=O)NCC2(N3CCOCC3)CCCCC2)c1	ALOX12 inh inconclusive (no result: PI5P4Ka inh)
COc1ccc(-c2cc(=O)c3cc(OC)ccc3[nH]2)cc1	Pol iota inh 35µM (no result: ALOX12 inh)
COc1ccc(/C=C/c2nnc(Cc3ccccc3)o2)cc1	none (no result: Pol beta inh, Pol iota inh, Pol eta inh, PI5P4Ka inh, POLK inh)
CCC(Sc1nc2ccccc2c2nc(CCn3cncc3C)nn12)C(=O)Nc1cccc(OC)c1 (centres undefined)	Pol beta inh 50µM (no result: PI5P4Ka inh)
N=c1c(C(=O)NCc2ccco2)cc2c(=O)n3ccccc3nc2n1CCc1ccccc1	Pol beta inh 31.6µM, Pol iota inh inconclusive, Pol eta inh inconclusive
Cc1ccc(C(=O)CSc2n[nH]c(C)n2)cc1	none (no result: PI5P4Ka inh)
Cc1c(-c2ccccc2)c(=O)oc2ccc(Br)cc12	none (no result: Pol beta inh, Pol iota inh, Pol eta inh, PI5P4Ka inh, POLK inh)
CCC(c1nc2ccccc2[nH]1)n1c(=O)c(-c2ccccc2)nc2ccccc21 (centres undefined)	none (no result: Pol beta inh, Pol iota inh, Pol eta inh, POLK inh)
Oc1ccc(-c2nc(-c3ccc(F)cc3)cs2)cc1	none (no result: Pol beta inh, Pol iota inh, Pol eta inh, PI5P4Ka inh, POLK inh)
CC[C@@H](C(=O)[C@@H](C)[C@@H](O)[C@H](C)CCc1ccc(C)c(O)c1C(=O)O)[C@H]1O[C@](CC)([C@H]2CC[C@](O)(CC)[C@H](C)O2)C[C@@H]1C	Pol beta inh 22.4µM, Pol iota inh inconclusive, PI5P4Ka inh inconclusive
Cc1[nH]n(-c2ccccc2)c(=O)c1C(C[N+](=O)[O-])c1ccc(F)cc1 (centres undefined)	Pol iota inh 2.24µM
Cc1cc(C(=O)OC(C)C(=O)N2CCCCCC2)c2ccccc2n1 (centres undefined)	none (no result: Pol beta inh, Pol iota inh, Pol eta inh, PI5P4Ka inh, POLK inh)
CCN(CC)c1ccc(/C=N/N(c2ccccc2)c2ccccc2)cc1	none (no result: Pol beta inh, Pol iota inh, Pol eta inh, PI5P4Ka inh, POLK inh)
Cc1nn(C)c(C)c1CCC(=O)Nc1nc(-c2ccc(F)c(F)c2)c(C)s1	none (no result: Pol beta inh, Pol iota inh, Pol eta inh, PI5P4Ka inh, POLK inh)
COc1ccc(Nc2cc(C)c3cc(C)ccc3n2)cc1	ALOX12 inh 17.8µM (no result: Pol beta inh, Pol iota inh, Pol eta inh, PI5P4Ka inh, POLK inh)
Cc1ccc(C(C[N+](=O)[O-])c2c(C)[nH]n(-c3ccccc3)c2=O)cc1 (centres undefined)	Pol iota inh 1.12µM, ALOX12 inh inconclusive
Oc1ccc(Nc2ccc3ccccc3c2)cc1	Pol iota inh inconclusive, PI5P4Ka inh inconclusive, ALOX12 inh 45µM (no result: Pol beta inh)
Cc1nc2cc(NC(=O)COc3ccc(C(C)C)c(C)c3)ccc2o1	none (no result: Pol beta inh, Pol iota inh, Pol eta inh, PI5P4Ka inh, POLK inh)
CCC(=O)OC1(C)C(=O)C=C2C=C(c3ccsc3)OC=C2C1=O (centres undefined)	Pol beta inh 50µM, Pol iota inh 18µM, Pol eta inh 50µM, PI5P4Ka inh -73, POLK inh 50µM (no result: ALOX12 inh)
COc1ccc(C)cc1-n1c(SCC(=O)Nc2cccc(C(=O)O)c2)nc2ccccc2c1=O	PI5P4Ka inh -80.7
CCc1ccc2cc3c(cc2n1)C(=O)c1ccccc1-3	ALOX12 inh 7.9µM (no result: Pol beta inh, Pol iota inh, Pol eta inh, POLK inh)
COc1ccc(N2C(=O)c3ccccc3NC2c2cnn(-c3ccccc3)n2)cc1 (centres undefined)	none (no result: Pol beta inh, Pol iota inh, Pol eta inh, PI5P4Ka inh, POLK inh)
CC(=O)C1=C(C)N(Cc2ccc(Br)cc2)C(=S)NC1c1cccc(F)c1 (centres undefined)	ALOX12 inh 44.7µM (no result: Pol beta inh, Pol iota inh, Pol eta inh, PI5P4Ka inh, POLK inh)
